PubChem BioAssay AID2530 (National Center for Advancing Translational Sciences (NCATS), 2010)
Records with an inconclusive call do not appear. Active and inactive are the calls of the source. Calls follow the shape of the dose curve; as a rule, active = well fitted inhibition curve with a large enough effect; inconclusive = small, poorly fitted or top-dose-only effect; inactive = flat fitted curve, though single readings scatter.

These compounds were tested against Luciferin 4-monooxygenase (Photuris pensylvanica) (UniProt Q27757) (assay: Secondary Assay for Luciferase (Kinase-Glo TM) Inhibition Counterscreen). Conditions: Kinase-Glo luciferase enzyme, luminescence; series mostly up to 58.1 µM; activity, negative = inhibition: at the top concentration.
In short: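 Kinase-Glo firefly-type luciferase with 10 uM ATP in 50 mM imidazole pH 7.2, 50 mM KCl, 7 mM MgCl2, 0.01% Tween 20, 0.05% BSA. Luminescence read after 8 min at ambient temperature, normalized to DMSO and 40 uM SIB 1757, then Hill-fitted.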
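For activity, negative = inhibition in this document: 0% = DMSO only and -100% = 40 µM SIB 1757 full inhibition.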
Potency is read from the fitted curve at half-maximal effect.

| SMILES | activity, negative = inhibition | Potency |
| --- | --- | --- |
| Cc1c(C(=O)NC(=S)Nc2ccc(NC(=O)c3cccs3)cc2)oc2ccccc12 | -3.45% (inactive) | – |
| CN=c1nc(-c2ccccc2)n(-c2ccccc2)s1 | -0.55% (inactive) | – |
| Cc1ccccc1-c1nc(-c2ccccn2)no1 | – | 4.61 µM (active) |
| Cc1cccc(OC2=NS(=O)(=O)c3ccccc32)c1 | -3.94% (inactive) | – |
| Cc1ccccc1N=CC1=C(O)c2ccccc2C1=O | – | 11.6 µM (active) |
| Cc1ccc(NS(=O)(=O)c2cc3c(cc2Cl)CCC(=O)N3)cc1C | -0.531% (inactive) | – |
| Oc1ccc(C23CC4CC(CC(C4)C2)C3)cc1O | -1.06% (inactive) | – |
| O=C1c2ccccc2C(=O)N1c1ncccc1O | -2.76% (inactive) | – |
| CCCCN1C(=O)c2ccccc2C1=O | 0.2% (inactive) | – |
| CSc1cc2c(s1)c1cnn(Cc3cccc(O)c3)c(=O)c1n2C | -1.24% (inactive) | – |
| O=C1c2ccccc2C(=O)N1c1nccs1 | 1.91% (inactive) | – |
| COc1cc(Cl)c(C)cc1NC(=O)COC(=O)c1cc[n+]([O-])cc1 | -3.12% (inactive) | – |
| c1ccc(-c2nc(-c3ccccn3)no2)cc1 | – | 3.66 µM (active) |
| O=C1NS(=O)(=O)c2ccccc21 | 1.52% (inactive) | – |
| O=C1c2ccccc2C(=O)N1c1ccc2ccccc2n1 | -1.93% (inactive) | – |
| CC(C)(C)NC(=O)C(c1ccncc1)N(C(=O)Cn1nnc(-c2ccc(F)cc2)n1)c1ccccc1 (centres undefined) | -1.65% (inactive) | – |
| O=C1c2ccccc2C(=O)N1c1cccc(Cl)c1 | -1.52% (inactive) | – |
| O=C(Nc1ccc(N2CCOCC2)cc1)c1cn2ccccc2n1 | – | 6.51 µM (active) |
| Cc1ccc(NS(=O)(=O)c2cc3c(cc2Cl)NC(=O)CO3)cc1C | -2.48% (inactive) | – |
